Laboratory results reported in the supplement of paper PMC6555819.

Key:
Assay in all cases: PBM binding z-score (relative to random genomic background probes); higher = stronger binding; sequences stand for … in GC…GCGATTGACAGCGTAGAATGAAGG
[1] = system: FXR:RXRa (NR concentration 270 nM, RXRa partner concentration 90 nM)
Method in brief: (§1)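 Binding z-scores were set against random background probes. The data came from custom Agilent 4×180K protein-binding microarrays carrying double-stranded probes with 34-nt variable regions, incubated 1 h with ligand-free nuclear receptor dimers. Partner-specific antibodies detected binding, and scanned fluorescence was regression-normalized.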

[2] = system: LXRa:RXRa (NR concentration 270 nM, RXRa partner concentration 90 nM)
Method in brief: as §1

[3] = system: LXRa homodimer (NR concentration 270 nM)
Method in brief: as §1

[4] = system: LXRb:RXRa (NR concentration 270 nM, RXRa partner concentration 90 nM)
Method in brief: as §1

[5] = system: LXRb homodimer (NR concentration 270 nM)
Method in brief: as §1

[6] = system: PPARa:RXRa (NR concentration 270 nM, RXRa partner concentration 90 nM)
Method in brief: as §1

[7] = system: PPARg:RXRa (NR concentration 180 nM, RXRa partner concentration 90 nM)
Method in brief: as §1

[8] = system: PPARg:RXRa 270nM:90nM, anti-RXR (NR concentration 270 nM, RXRa partner concentration 90 nM)
Method in brief: as §1

[9] = system: PPARg:RXRa 30nM:10nM, anti-RXR (NR concentration 30 nM, RXRa partner concentration 10 nM)
Method in brief: as §1

[10] = system: PPARg:RXRa 90nM:30nM, anti-RXR (NR concentration 90 nM, RXRa partner concentration 30 nM)
Method in brief: as §1

[11] = system: PPARg:RXRa DBDmut IVT, anti-RXR (DBD mutation: RXRa K156A/R161A, NR concentration 270 nM, RXRa partner concentration 90 nM)
Method in brief: as §1

[12] = system: PPARg:RXRa IVT, anti-PPARg (NR concentration 270 nM, RXRa partner concentration 90 nM)
Method in brief: as §1

[13] = system: PPARg DBDmut:RXRa IVT, anti-PPARg (DBD mutation: PPARg1 K132A/R137A, NR concentration 270 nM, RXRa partner concentration 90 nM)
Method in brief: as §1

[14] = system: PPARg DBDmut IVT, anti-PPARg (DBD mutation: PPARg1 K132A/R137A, NR concentration 270 nM)
Method in brief: as §1

[15] = system: PPARg homodimer (NR concentration 180 nM)
Method in brief: as §1

[16] = system: PXR:RXRa (NR concentration 270 nM, RXRa partner concentration 90 nM)
Method in brief: as §1

[17] = system: PXR homodimer (NR concentration 270 nM)
Method in brief: as §1

[18] = system: RARa:RXR (NR concentration 270 nM, RXRa partner concentration 90 nM)
Method in brief: as §1

[19] = system: RARa homodimer (NR concentration 270 nM)
Method in brief: as §1

[20] = system: RARb:RXRa (NR concentration 270 nM, RXRa partner concentration 90 nM)
Method in brief: as §1

Row | Sequence | PBM binding z-score [1] | PBM binding z-score [2] | PBM binding z-score [3] | PBM binding z-score [4] | PBM binding z-score [5] | PBM binding z-score [6] | PBM binding z-score [7] | PBM binding z-score [8] | PBM binding z-score [9] | PBM binding z-score [10] | PBM binding z-score [11] | PBM binding z-score [12] | PBM binding z-score [13] | PBM binding z-score [14] | PBM binding z-score [15] | PBM binding z-score [16] | PBM binding z-score [17] | PBM binding z-score [18] | PBM binding z-score [19] | PBM binding z-score [20]
1 | CCTACTGGGCCAAGGTCAGTGATCAGTCAAAGCA | 0.749 | 0.797 | 0.0206 | 0.924 | -0.982 | 2.46 | 2.73 | 3.3 | 0.671 | 2.45 | 3.15 | 4.03 | 0.453 | -1.43 | 1.3 | 1.14 | -0.136 | 1.75 | -0.243 | 2.89
2 | ATATGTAGGTTGAGGGTCATTCAGGTTGGTTCGC | 3.26 | 3.21 | 1.56 | 3.31 | 1.32 | 4.86 | 7.99 | 7.58 | 6.69 | 7.97 | 4 | 4.86 | 1.94 | 0.913 | 3.16 | 4.49 | 2.53 | 3.89 | 1.57 | 2.57
3 | TCTCGGAGGACACGAAGGGTCAGAGCTCGACATC | 1.35 | 1.66 | -0.0975 | 1.19 | -1.38 | 2.06 | 0.488 | 1.25 | 1.85 | 1.44 | 1.38 | 0.541 | -0.0647 | -1.25 | 0.446 | 1.66 | -0.67 | 2.31 | -0.314 | 3.14
4 | CAAACTAGGTCACCGGAAGGTCAAAGTCCGCATG | 6.27 | 6.15 | 5.16 | 5.46 | 1.59 | 6.16 | 9.5 | 7.87 | 5.79 | 7.49 | 8.69 | 8.91 | 2.7 | 2.01 | 6.37 | 5.88 | 1.99 | 6.98 | 2.38 | 5.37
5 | TCTATTTGGTCAAAGGTCACACACTCGAAATGCG | 6.32 | 5.68 | 4.22 | 5.83 | 3.24 | 6.7 | 10.6 | 9.27 | 9.35 | 10.1 | 3.39 | 6.25 | 3.22 | 2.73 | 5.3 | 5.91 | 1.76 | 7.03 | 3.85 | 5.42
6 | AGTCAAAGATCATCTAGGTAACGTAAGATATGCT | -0.125 | 0.0142 | -0.0346 | -0.0476 | -0.391 | 0.828 | 1.67 | 1.54 | 0.643 | 1.16 | 0.742 | 2.23 | 0.348 | 0.62 | -0.382 | -0.211 | -0.246 | 0.277 | 0.136 | 0.0858
7 | GCGACTGGGGCATCAGCAGGTTACCACAACTTAA | -0.0917 | -0.185 | -0.291 | 0.725 | -0.793 | 0.935 | 0.922 | 1.13 | -0.162 | -0.0671 | 3.58 | 3.42 | -0.499 | -0.426 | 0.249 | 0.125 | -0.569 | 0.565 | -0.456 | 0.902
8 | AGAACGAGGGCAATGCGTTGATAGCACGGGTGGC | 0.0853 | 0.264 | -0.517 | -0.19 | -0.678 | 1.3 | 1.36 | 0.671 | -0.109 | 0.215 | 2.94 | 2.57 | 1.12 | 0.0782 | -0.251 | 0.219 | 0.111 | 0.271 | -0.114 | 2.21
9 | GCTCACGGGTCAAAGGTTATAGCATGAATAGAAT | 7.17 | 5.69 | 0.496 | 5.67 | 0.379 | 6.85 | 9.36 | 8.27 | 6.88 | 8.29 | 2.57 | 4.03 | 0.462 | 0.56 | 2.09 | 6.14 | 0.22 | 8.47 | 0.284 | 4.46
10 | ATCGAAAGGTCGACGAGGTGAGGATACACCGTTT | 4.5 | 3.36 | 0.0188 | 2.44 | 0.655 | 4.27 | 3.09 | 3.46 | 1.36 | 2.36 | 0.8 | 2.39 | 0.388 | 0.42 | 1.72 | 2.77 | 0.496 | 3.52 | 0.262 | 3.98
11 | ATCTCTAGGTAAGCCTCAGTTCAGTGAAGAACGC | 0.31 | 0.658 | 0.468 | 0.438 | 0.861 | 0.35 | -0.00624 | 0.396 | -0.0235 | 0.487 | 2.22 | 1.13 | -0.0785 | 0.191 | 0.657 | 1.23 | 0.98 | 0.356 | 0.375 | 0.44
12 | TCGAGTAGGTTAGTCGGGGCATTCAACCAACATA | 0.19 | 0.112 | 0.0145 | 0.776 | -0.298 | 0.929 | 0.00295 | 1.16 | 1.41 | 1.11 | 2.51 | 2.16 | -0.398 | -0.896 | -0.069 | 0.309 | -0.2 | 0.545 | 0.0845 | 0.517
13 | CCAGACAGGTGAAAGGTATCTCAGTCTGGTACGC | -0.129 | 0.0546 | -0.271 | 0.122 | -0.633 | 2.07 | 3.41 | 4.19 | 1.94 | 4.13 | 2.04 | 1.9 | 0.166 | -0.382 | 0.656 | 0.00827 | -0.341 | 0.664 | -0.422 | 0.68
14 | TTACCAAGGTGAAGGTCATTGATCCCTCTGTAGA | 4.39 | 4.39 | 2.26 | 3.7 | -0.235 | 4.36 | 5.26 | 5.49 | 3.52 | 5.38 | 2.03 | 4.57 | 1.28 | -0.00818 | 2.06 | 3.74 | 0.712 | 3.95 | 0.469 | 3.88
